Compounds with a hit are over-represented: about 14% of the library has one in this group of screens.
Pf growth 96h – inhibits malaria parasite growth, 96 h; 320,000 tested, 6.9% active; Potency, µM (doses to about 28.7 µM), actives largely listed as inhibitors; P. falciparum luciferase reporter growth, 96 h; AID 504834
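Two parasite generations (96 h, 37 C, 5% CO2) of compound exposure in infected erythrocytes (0.05% parasitemia, 2% hematocrit). Luciferase-reporter P. falciparum; decreased luminescence indicates inhibited growth, aimed at apicoplast-acting delayed death.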
HCMV inh – blocks human cytomegalovirus replication. HFF cells, HCMV-luciferase reporter, 72 h; stronger effect = lower value. activity change, negative = inhibition, % at 57.5 µM. 410,000 tested, 4.5% active. AID 1259415; in the data active = activity change below about -60%; inconclusive = no clear call, values can overlap the other calls; inactive = above about -39%
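Screen run at 2 compound doses on HFFs infected with reporter HCMV, MOI 1 PFU/cell. Luciferase activity from cell lysates at 72 h post infection gave inhibition relative to buffer-only and Salinomycin wells.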
Sm TGR inh – S. mansoni TGR enzyme inhibition; purified TGR, DTNB reduction, TNB absorbance 405 nm; Potency, µM (series often up to 114 µM), usual class: inhibitors; Q962Y6; 360,000 tested, 3% active; note: nearly all actives have a fitted effect of over 60% in size
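First, TGR (20 nM dispensed) and NADPH were mixed with compound. Second, a 15 min room-temperature incubation followed. Third, further NADPH and then DTNB were added to start the reaction. Finally, TNB absorbance was monitored kinetically.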
FBPA Giardia inh – blocks Giardia fructose-bisphosphate aldolase activity; A8B2U2; Potency, µM (doses to about 59.6 µM), usual class: inhibitors; 290,000 tested, 0.71% active; purified Giardia FBPA; note: nearly all actives have a fitted effect of over 55% in size
Target sequence (A8B2U2 whole entry, looked up): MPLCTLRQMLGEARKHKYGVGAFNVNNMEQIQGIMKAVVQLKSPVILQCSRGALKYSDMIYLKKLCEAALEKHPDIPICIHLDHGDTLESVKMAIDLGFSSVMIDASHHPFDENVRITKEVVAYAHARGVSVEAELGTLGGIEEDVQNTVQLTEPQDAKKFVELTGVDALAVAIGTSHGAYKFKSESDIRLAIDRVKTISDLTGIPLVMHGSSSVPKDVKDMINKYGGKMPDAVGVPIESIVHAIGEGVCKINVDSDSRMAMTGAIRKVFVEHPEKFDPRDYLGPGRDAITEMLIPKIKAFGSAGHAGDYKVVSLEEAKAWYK
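40 nM FBPA preincubated 10 min at RT with compound (up to 57.5 uM final), then substrate plus GAPDH/TPI/NAD/arsenate coupling and diaphorase/resazurin added. Fluorescence read after 20 min at RT, 525/598 nm.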
Pf growth 48h – inhibits P. falciparum growth in the first generation, 48 h. P. falciparum luciferase growth in erythrocytes, 48 h. 310,000 tested, 5.9% active. Potency, µM (top dose mostly 28.7 µM), actives largely listed as inhibitors
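Growth was read as firefly luciferase luminescence after a 48 h, 37 C, 5% CO2 exposure of compounds to reporter-bearing P. falciparum cultures (0.1% parasitemia, 2% hematocrit final) in Albumax-supplemented RPMI 1640.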
A number is an active result; i = inactive; ? = inconclusive; nt = no result shown. Unless noted, calls come from the whole dose curve; as a rule, active = well fitted curve in the direction sought with a large enough effect; inconclusive = small, poorly fitted or top-dose-only effect, or another doubt; inactive = no such curve, though single readings can be large; an effect the other way counts as inactive or inconclusive.

SMILES	Pf growth 96h	HCMV inh	Sm TGR inh	FBPA Giardia inh	Pf growth 48h
COC(=O)C(C)Sc1nnc(Cc2cc(=O)[nH]c(=O)[nH]2)n1-c1ccc(OC)cc1 (stereo unspecified)	0.83µM	?	i	i	nt
COc1ccc(CCNC(=O)c2cc(Nc3ccccc3)nc3ccccc23)cc1OC	nt	i	i	nt	nt
COc1ccc(NC(=O)C[C@H]2C(=O)N(CCc3ccccc3)C[C@@H]2Cc2ccccc2)cc1	nt	i	nt	nt	nt
COc1cccc(-n2nc(-c3ccnn3-c3ccccc3)c(=O)n(C)c2=O)c1	12µM	i	i	i	nt
Cc1[nH]c2ccccc2c1C(=O)CN1CCN(C/C=C/c2ccccc2)CC1	?	i	?	i	8.28µM
Cc1cc(Cl)c2ccccc2n1	i	i	i	i	i
C=CCC1(NC(C)c2ccccc2)CCCCC1 (stereo unspecified)	i	i	i	i	i
O=P(c1ccccc1)(c1ccccc1)c1nc(-c2ccc(Cl)cc2)oc1N1CCOCC1	i	-88.4	i	i	10.4µM
O=C(c1cccc2ccccc12)N1CCN(Cc2ccccc2F)CC1	?	i	i	?	i
Cc1ccc(S(=O)(=O)c2cn(CC(=O)Nc3ccccc3)c3cc4c(cc3c2=O)OCO4)cc1	nt	i	i	nt	nt
Fc1ccc(-n2cc(-c3ccccc3)c3c(NC4CCCCC4)ncnc32)cc1	nt	i	i	nt	nt
CCc1ccc(C(c2c(C)nn(-c3ccccc3)c2N)c2c(C)nn(-c3ccccc3)c2N)cc1	?	i	i	i	8.28µM
O=C(CCC(=O)N1CCN(c2ccccc2F)CC1)N1CCN(c2ccccc2)CC1	i	i	i	i	i
CCOc1ccc(C2CC(c3c(O)n(C)c(=O)n(C)c3=O)=NN2)cc1 (stereo unspecified)	15µM	i	i	?	?
COc1ccc(CNC(=O)CCS(=O)(=O)c2ccc(Br)cc2)cc1	4.7µM	i	i	i	i
CCOc1ccc(C(=O)NCC(=O)NCC(c2ccco2)N2CCCCC2)cc1 (stereo unspecified)	i	i	89.1µM	nt	i
Cc1cccc(-c2nnc(SCc3cc(=O)[nH]c4ccccc34)n2C)c1	?	i	i	i	13.1µM
COc1ccccc1-c1cc(C(=O)NCc2ccccc2)c2c(-c3ccc(C)cc3)[nH]nc2n1	nt	i	i	nt	nt
COc1cccc(/C=N/Nc2nccnc2Cl)c1O	i	-96.4	i	i	?
CCOC(=O)c1c(C)oc2nc(C)nc(N3CCN(c4cccc(C(F)(F)F)c4)CC3)c12	nt	-64	i	nt	nt
COc1ccc2c3c([nH]c2c1)[C@H]1C[C@H]2[C@H](C[C@@H](O)[C@H](OC)[C@H]2C(=O)O)CN1CC3	i	i	i	nt	i
N#CC1=C(N)Oc2c(ccc3ccccc23)C1c1ccsc1 (stereo unspecified)	i	i	?	?	i
CCOc1cc(/C=C2\SC(=N)N(c3nonc3N)C2=O)ccc1OCCN1CCOCC1	?	i	i	?	1.31µM
Cc1ccc(OCC(=O)N/N=C\c2cn(C)c3ccccc23)c([N+](=O)[O-])c1	?	i	i	i	i
O=C(Nc1ccc(C(F)(F)F)cc1)C1CCN(S(=O)(=O)c2ccc(N3CCCC3=O)cc2)CC1	?	i	i	i	?
SMILES	Pf growth 96h	HCMV inh	Sm TGR inh	FBPA Giardia inh	Pf growth 48h
C[C@@H]1[C@H]2CC[C@@H]3[C@@H]4CC=C5C[C@@H](N(C)C)CC[C@]5(C)[C@@H]4CC[C@@]32CN1C	nt	nt	nt	i	nt
Cc1cc(C(=O)COC(=O)CC2Sc3ccccc3NC2=O)c(C)n1-c1cccc(C(F)(F)F)c1 (stereo unspecified)	i	?	i	i	?
Cn1cc([N+](=O)[O-])c(C(=O)Nc2ccc(-c3nc4ccccc4[nH]3)cc2)n1	i	-73	i	i	i
Nn1c(SCC(=O)Nc2ccc(S(N)(=O)=O)cc2)nnc1-c1ccco1	13µM	i	i	i	i
O=C(NS(=O)(=O)c1ccc(Cl)cc1)c1ccccc1	i	i	i	i	i
CN1CCC(NC(=O)Nc2ccc(Br)cc2)CC1	?	i	i	i	?
Cc1cc(C)nc(NC(=O)c2c(-c3ccccc3Cl)noc2C)c1	i	i	i	i	i
COC(=O)C1[C@@H](OC)C(OC(=O)COc2ccc(OC)cc2)C[C@@H]2CN3CCc4c([nH]c5cc(OC)ccc45)[C@H]3C[C@H]12 (stereo partly specified)	6.7µM	nt	nt	nt	8.5µM
COC(=O)c1c(N2C(=O)Nc3ccccc3N2O)sc(C)c1C	5.2µM	i	i	i	i
CC(Sc1nc2ccccc2[nH]1)C(=O)Nc1ccccc1F (stereo unspecified)	i	-73	i	i	i
CC(=O)Nc1ccc(NS(=O)(=O)c2ccc3c(c2)CC(C)N3C(=O)C2CCC2)cc1 (stereo unspecified)	nt	i	i	nt	nt
CN(C(=O)c1cc(-c2ccc3c(c2)OCO3)on1)c1ccccc1	i	i	i	i	i
CCNc1nc(C)c(CN(C(C)=O)c2ccccc2)nc1C#N	i	i	i	i	i
CCC(=O)N(Cc1cc2cc(OC)ccc2[nH]c1=O)c1ccccc1OC	nt	i	nt	nt	nt
Cc1cccc(NC(=O)Cc2coc3ccc4ccccc4c23)n1	nt	-70	i	i	?
O=C(/C=C/c1cc(Br)ccc1O)c1ccco1	i	-78.7	14.1µM	i	i
CCOC(=O)N1CCN(C(=O)c2ccc3c(=O)n(-c4cc(OC)ccc4OC)c(=S)[nH]c3c2)CC1	?	i	i	i	i
CCc1ccc(/C=C/C(=O)c2cc(Br)ccc(=O)c2O)cc1	nt	-105.7	i	?	?
